# Results taken from PubChem BioAssay (EPA / NIEHS).
# Records with an inconclusive call do not appear. Calls of active or inactive are those of the source. How the source made its calls: active means hit-call score of the fitted dose curve at least 0.9, where 1 is the maximum; inconclusive means response in the unintended direction; inactive means score below 0.9.
# Tested on: not listed separately
# Assay: TOX21_p53_BLA_p5_viability: Viability Assessment in the Tox21 HCT-116 p53 Agonism Beta-lactamase Assay, Phase 5 (AID 2283600)
# Summary of the method: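 Compounds, pinned from DMSO at 217-fold dilution, were left on the cells for 16 h. The viability endpoint was ATP content measured by CellTiter-Glo luminescence, where falling signal reflects cytotoxicity.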
row,SMILES,outcome
1,c1ccc(Cc2ccccc2)cc1,inactive
2,CCCCCCCCCCCCCCCCCC(=O)OCCCCCCCCCCCCCC(C)C,inactive
3,CCCCC(CC)COC(=O)COc1ccc(Cl)cc1C (stereo not given),inactive
4,CC(=O)CCC=C(C)CCC=C(C)C,inactive
5,[Cu+],inactive
6,CCCCC1CCCCC(=O)O1 (stereo not given),inactive
7,OC[C@H]1O[C@@H](O[C@H]2[C@H](O)[C@@H](O)[C@H](O)O[C@@H]2CO)[C@H](O)[C@@H](O)[C@H]1O,inactive
8,CCCO,inactive
9,CCOC(=O)C=Cc1ccccc1,inactive
10,CC(C)CCCC(C)(C)O,inactive
11,CCCCN(CCO)CCO,inactive
12,c1coc(CNc2ncnc3nc[nH]c23)c1,inactive
13,CCOC(=O)CC1(C)OCC(C)O1 (stereo not given),inactive
14,C=CC(C)CCCC(C)(C)O (stereo not given),inactive
15,CC1=CC(=O)[C@H]2C[C@@H]1C2(C)C,inactive
16,CCCCCCCCCO,inactive
17,CC(C)OB(OC(C)C)OC(C)C,inactive
18,C=C/C(C)=C/C/C=C(\C)CCC=C(C)C,inactive

row,SMILES,outcome
1,O=C(O)c1ccco1,inactive
2,CC(C)COC(=O)c1ccccc1O,inactive
3,O=C(OCc1ccccc1)c1ccccc1O,inactive
4,O=C(O)c1cc(C(=O)O)c(C(=O)O)cc1C(=O)O,inactive
5,C=C(C)C(=O)OCCN(C)C,inactive
6,ClCCOCCOCCCl,inactive
7,NC(=O)c1cnccn1,inactive
8,COc1ccc2[nH]cc(CCNC(C)=O)c2c1,inactive
9,CCCCCCCCCCCCCC(=O)OCC,inactive
10,O=C(O)c1cccc(Cl)n1,inactive
11,CCC(C)C1CCCCC1=O (stereo not given),inactive
12,CCCCCCCCCCCCN1CCOCC1,inactive
13,CC(C)(O)C(=O)c1ccc(OCCO)cc1,inactive
14,CC(C)Cc1ccc(C(C)C(=O)O)cc1 (stereo not given),inactive
15,Cc1ccc(C(C)(C)O)cc1,inactive
16,OC[C@@H](O)[C@H](O)[C@@H](O)[C@@H](O)CO,inactive
17,C=CC(O)CCCCC (stereo not given),inactive
18,COC(=O)C(C)Oc1ccc(Oc2ncc(C(F)(F)F)cc2Cl)cc1 (stereo not given),inactive

# Molecular target: Cellular tumor antigen p53 (Homo sapiens) (UniProt P04637)
# Assay: TOX21_p53_BLA_p4_ratio: Tox21 HCT-116 p53 Agonism Beta-lactamase Assay, Ratio, Phase 4 (AID 2283601)
# Summary of the method: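 HCT116 cells carrying an inducible beta-lactamase reporter were plated at 4000 cells/well, rested 5 h, then exposed to compounds in DMSO (217-fold dilution) for 16 h at 37C. CCF4-AM substrate was loaded 2 h at room temperature; 460/530 nm emission ratio scored gain-of-signal versus DMSO.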
# Sequence of Cellular tumor antigen p53 (Homo sapiens) (P04637 whole entry, looked up): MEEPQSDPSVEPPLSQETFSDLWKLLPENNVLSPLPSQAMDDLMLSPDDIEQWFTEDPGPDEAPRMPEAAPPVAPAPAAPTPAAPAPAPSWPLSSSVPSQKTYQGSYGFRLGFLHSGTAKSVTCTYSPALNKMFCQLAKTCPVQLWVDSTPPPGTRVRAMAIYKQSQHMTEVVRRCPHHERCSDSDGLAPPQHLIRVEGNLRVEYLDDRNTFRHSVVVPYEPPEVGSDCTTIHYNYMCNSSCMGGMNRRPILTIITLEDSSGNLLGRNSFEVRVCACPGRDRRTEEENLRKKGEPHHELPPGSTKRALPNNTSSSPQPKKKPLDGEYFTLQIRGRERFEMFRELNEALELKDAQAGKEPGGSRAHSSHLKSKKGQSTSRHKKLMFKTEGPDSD
row,SMILES,outcome
1,CC(=O)CCC=C(C)CCC=C(C)C,inactive
2,c1coc(CNc2ncnc3nc[nH]c23)c1,inactive
3,C=CC(C)CCCC(C)(C)O (stereo not given),inactive
4,CC(C)COC(=O)c1ccccc1O,inactive
5,O=C(OCc1ccccc1)c1ccccc1O,inactive
6,ClCCOCCOCCCl,inactive
7,NC(=O)c1cnccn1,inactive
8,COc1ccc2[nH]cc(CCNC(C)=O)c2c1,inactive
9,Cc1ccc(C(C)(C)O)cc1,inactive
